# Test results published in the supplement of paper PMC11732987, “Enantioselective OTUD7B fragment discovery through chemoproteomics screening and high-throughput optimisation” (Communications Chemistry, 2025).
# Values without a mark were called inactive.
# Legend:
# Test in all cases: log2 ratio of Biotin-Ahx-Ub-VS probe labelling (fragment/DMSO); higher = less target engagement (more negative = stronger competition), active = hit call of the paper (q ≤ 0.05, log2 ratio ≤ -1)
# Details in all cases: compound concentration: 200 uM; treatment time: 3 h
# ALG13 = target: T1, ALG13 (UniProt Q9NP73)
# T1 sequence (whole entry): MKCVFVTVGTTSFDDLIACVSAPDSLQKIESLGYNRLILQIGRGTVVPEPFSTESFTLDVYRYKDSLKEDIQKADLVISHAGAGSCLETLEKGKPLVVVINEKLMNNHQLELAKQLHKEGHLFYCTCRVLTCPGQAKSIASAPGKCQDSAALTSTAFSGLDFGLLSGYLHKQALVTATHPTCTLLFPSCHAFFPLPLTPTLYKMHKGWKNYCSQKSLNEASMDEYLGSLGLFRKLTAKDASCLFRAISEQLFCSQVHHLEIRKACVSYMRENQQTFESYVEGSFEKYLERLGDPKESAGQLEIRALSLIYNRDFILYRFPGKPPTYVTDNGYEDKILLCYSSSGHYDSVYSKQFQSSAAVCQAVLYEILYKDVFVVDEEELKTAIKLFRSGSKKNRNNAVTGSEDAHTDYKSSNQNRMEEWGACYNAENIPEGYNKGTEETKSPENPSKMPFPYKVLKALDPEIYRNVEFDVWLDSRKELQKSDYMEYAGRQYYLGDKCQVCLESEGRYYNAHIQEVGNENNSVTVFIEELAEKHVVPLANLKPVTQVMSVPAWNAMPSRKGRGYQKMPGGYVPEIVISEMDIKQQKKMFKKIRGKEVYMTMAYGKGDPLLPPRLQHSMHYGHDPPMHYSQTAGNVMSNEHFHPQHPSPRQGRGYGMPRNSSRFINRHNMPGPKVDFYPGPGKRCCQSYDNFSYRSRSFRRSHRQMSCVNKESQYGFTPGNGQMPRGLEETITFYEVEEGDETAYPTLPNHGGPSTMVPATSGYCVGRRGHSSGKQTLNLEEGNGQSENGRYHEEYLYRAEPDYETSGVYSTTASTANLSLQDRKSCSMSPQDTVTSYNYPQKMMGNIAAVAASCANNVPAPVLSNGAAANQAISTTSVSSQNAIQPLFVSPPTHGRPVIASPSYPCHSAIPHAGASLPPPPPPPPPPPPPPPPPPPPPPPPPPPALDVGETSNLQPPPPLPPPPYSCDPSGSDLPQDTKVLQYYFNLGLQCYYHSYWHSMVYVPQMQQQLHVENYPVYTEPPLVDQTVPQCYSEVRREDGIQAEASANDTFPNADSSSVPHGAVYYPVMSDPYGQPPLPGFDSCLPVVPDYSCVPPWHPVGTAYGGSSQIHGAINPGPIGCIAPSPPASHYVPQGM
# Procedure, shortened: (§1)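 HEK293T lysate (495 µg per sample, in Tris/CHAPS/IGEPAL buffer with protease inhibitors) was treated in triplicate with fragment at 200 µM or with DMSO for 3 h. It was then treated with Biotin-Ahx-Ub-VS (0.5 µM final) for 1 h. Labelled DUBs were NeutrAvidin-enriched, digested with LysC and trypsin, and run by diaPASEF LC-MS/MS. Spectronaut label-free quantities were global-median-normalised. Values are average log2 ratios fragment/DMSO by unpaired t-test, using proteins with ≥2 unique peptides.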
# ATXN3 = ATXN3 (UniProt P54252)
# Sequence of ATXN3 (P54252 whole entry): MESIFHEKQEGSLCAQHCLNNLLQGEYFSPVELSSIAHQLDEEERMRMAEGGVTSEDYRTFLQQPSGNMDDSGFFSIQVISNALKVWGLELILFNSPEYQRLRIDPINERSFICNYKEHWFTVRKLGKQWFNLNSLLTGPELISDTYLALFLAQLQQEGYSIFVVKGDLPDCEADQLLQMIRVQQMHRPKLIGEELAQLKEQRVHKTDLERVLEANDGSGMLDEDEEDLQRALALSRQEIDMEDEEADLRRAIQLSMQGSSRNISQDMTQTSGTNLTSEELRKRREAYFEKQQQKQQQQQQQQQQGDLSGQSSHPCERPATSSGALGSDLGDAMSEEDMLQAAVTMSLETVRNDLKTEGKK
# Procedure, shortened: as §1
# BAP1 = target: T2, BAP1 (UniProt Q92560)
# T2 sequence (whole entry): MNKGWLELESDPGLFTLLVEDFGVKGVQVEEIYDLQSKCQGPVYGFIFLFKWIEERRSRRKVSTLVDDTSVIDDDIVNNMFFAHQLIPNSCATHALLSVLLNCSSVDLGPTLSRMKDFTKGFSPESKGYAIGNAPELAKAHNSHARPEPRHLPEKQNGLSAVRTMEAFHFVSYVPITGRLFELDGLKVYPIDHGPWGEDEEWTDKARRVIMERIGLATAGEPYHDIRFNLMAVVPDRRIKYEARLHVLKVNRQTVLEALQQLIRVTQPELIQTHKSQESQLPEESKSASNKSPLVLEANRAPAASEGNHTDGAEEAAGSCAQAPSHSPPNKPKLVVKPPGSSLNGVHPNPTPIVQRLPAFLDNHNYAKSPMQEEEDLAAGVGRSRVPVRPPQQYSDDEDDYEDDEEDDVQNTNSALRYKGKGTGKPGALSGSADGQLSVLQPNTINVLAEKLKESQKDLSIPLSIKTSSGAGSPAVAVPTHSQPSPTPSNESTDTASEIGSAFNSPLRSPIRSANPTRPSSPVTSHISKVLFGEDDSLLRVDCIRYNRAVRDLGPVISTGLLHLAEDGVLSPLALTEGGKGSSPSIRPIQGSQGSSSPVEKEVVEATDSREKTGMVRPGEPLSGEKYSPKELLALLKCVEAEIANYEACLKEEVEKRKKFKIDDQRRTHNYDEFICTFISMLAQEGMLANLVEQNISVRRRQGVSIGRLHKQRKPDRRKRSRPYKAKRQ
# Procedure, shortened: as §1
# EIF3F = EIF3F (UniProt O00303)
# Sequence of EIF3F (O00303 whole entry): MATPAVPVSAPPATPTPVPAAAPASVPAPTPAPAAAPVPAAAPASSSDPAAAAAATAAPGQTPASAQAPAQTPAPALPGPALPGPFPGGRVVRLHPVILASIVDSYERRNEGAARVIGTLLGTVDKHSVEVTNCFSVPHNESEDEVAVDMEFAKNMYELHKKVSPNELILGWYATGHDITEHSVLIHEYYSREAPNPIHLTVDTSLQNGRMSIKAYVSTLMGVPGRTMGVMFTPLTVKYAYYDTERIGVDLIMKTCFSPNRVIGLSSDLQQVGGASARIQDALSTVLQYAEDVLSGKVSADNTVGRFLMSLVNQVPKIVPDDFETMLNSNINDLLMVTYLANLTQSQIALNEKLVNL
# Procedure, shortened: as §1
# EIF3H = EIF3H (UniProt O15372)
# Sequence of EIF3H (O15372 whole entry): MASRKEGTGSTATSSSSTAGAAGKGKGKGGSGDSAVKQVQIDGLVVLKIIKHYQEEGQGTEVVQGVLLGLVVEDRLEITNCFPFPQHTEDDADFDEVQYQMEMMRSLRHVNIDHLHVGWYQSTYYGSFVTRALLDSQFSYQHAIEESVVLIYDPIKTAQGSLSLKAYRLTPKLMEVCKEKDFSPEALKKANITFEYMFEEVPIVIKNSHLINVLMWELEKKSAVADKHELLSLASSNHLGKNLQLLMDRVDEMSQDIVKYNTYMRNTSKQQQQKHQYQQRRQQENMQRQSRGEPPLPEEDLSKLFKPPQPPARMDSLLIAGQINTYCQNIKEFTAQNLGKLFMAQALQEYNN
# Procedure, shortened: as §1
# FAM105A = target: T3, FAM105A (UniProt Q9NUU6)
# T3 sequence (whole entry): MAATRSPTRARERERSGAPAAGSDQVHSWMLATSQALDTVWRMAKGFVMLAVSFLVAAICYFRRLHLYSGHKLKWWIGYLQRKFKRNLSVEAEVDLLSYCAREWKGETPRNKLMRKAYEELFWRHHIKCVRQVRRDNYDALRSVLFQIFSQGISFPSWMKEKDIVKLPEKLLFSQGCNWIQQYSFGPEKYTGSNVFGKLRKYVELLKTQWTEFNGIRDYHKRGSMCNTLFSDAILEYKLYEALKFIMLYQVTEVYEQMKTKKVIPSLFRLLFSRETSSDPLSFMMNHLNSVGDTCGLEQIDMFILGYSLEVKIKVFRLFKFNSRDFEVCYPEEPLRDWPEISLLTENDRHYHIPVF
# Procedure, shortened: as §1
# OTUB1 = OTUB1 (UniProt Q96FW1)
# Sequence of OTUB1 (Q96FW1 whole entry): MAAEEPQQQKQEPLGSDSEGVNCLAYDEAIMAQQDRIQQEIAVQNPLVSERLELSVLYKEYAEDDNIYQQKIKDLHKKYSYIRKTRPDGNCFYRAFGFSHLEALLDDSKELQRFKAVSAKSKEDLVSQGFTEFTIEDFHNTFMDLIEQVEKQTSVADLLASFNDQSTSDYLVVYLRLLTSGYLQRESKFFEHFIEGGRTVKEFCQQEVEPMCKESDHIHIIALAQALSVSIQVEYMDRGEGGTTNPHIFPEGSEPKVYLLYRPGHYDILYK
# Procedure, shortened: as §1
# OTUD4 = target: T4, OTUD4 (UniProt Q01804)
# T4 sequence (whole entry): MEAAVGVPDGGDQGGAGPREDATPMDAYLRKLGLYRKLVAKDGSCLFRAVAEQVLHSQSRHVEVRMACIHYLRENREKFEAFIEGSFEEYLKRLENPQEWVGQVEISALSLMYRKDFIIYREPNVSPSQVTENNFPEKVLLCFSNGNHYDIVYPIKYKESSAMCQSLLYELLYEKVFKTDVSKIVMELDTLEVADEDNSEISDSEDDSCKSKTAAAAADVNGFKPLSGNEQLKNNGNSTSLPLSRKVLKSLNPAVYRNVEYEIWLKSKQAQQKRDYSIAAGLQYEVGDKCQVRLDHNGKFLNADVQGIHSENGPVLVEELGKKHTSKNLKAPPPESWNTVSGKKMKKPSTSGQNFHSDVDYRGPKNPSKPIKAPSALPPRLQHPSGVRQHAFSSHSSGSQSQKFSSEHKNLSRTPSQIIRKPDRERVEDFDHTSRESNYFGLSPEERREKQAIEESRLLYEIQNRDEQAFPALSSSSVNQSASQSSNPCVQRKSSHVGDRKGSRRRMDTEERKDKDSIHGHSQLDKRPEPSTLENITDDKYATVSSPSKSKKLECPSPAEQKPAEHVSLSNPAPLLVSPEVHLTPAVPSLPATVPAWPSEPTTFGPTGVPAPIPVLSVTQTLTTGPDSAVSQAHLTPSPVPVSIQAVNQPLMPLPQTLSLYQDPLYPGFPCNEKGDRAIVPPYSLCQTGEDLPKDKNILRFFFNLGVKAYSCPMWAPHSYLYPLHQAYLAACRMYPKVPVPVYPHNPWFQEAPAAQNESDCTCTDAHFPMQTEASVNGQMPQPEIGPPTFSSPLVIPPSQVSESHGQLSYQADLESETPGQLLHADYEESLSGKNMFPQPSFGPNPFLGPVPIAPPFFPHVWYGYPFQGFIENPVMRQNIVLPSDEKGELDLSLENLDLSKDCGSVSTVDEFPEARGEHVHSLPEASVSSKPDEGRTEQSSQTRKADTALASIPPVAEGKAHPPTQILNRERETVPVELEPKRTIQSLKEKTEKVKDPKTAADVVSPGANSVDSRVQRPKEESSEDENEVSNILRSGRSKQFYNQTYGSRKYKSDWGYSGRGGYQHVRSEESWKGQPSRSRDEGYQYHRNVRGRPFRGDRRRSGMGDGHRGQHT
# Procedure, shortened: as §1
# OTUD5 = target: T5, OTUD5 (UniProt Q96G74)
# T5 sequence (whole entry): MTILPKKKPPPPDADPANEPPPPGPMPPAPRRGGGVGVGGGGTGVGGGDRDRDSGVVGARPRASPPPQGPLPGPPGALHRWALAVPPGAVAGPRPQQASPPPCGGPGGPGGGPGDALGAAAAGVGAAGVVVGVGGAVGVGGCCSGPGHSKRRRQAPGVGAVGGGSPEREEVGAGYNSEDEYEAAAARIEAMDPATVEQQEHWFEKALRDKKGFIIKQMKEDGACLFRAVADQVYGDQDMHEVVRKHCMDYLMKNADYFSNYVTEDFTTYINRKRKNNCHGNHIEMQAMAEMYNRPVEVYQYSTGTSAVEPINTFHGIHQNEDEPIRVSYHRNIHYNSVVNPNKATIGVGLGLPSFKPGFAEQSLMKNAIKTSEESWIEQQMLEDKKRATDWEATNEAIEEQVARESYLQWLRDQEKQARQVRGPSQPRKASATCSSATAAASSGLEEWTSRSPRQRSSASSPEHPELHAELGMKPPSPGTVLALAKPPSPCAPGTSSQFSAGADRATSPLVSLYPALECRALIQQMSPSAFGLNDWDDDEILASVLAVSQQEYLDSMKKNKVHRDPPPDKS
# Procedure, shortened: as §1
structure (smiles),measurement,setting,value
O=C(CCl)N1CCCCC12CCOCC2,log2 ratio of Biotin-Ahx-Ub-VS probe labelling,ALG13,0.112
same,log2 ratio of Biotin-Ahx-Ub-VS probe labelling,ATXN3,-0.355
same,log2 ratio of Biotin-Ahx-Ub-VS probe labelling,BAP1,-1.05 (active)
same,log2 ratio of Biotin-Ahx-Ub-VS probe labelling,EIF3F,-0.323
same,log2 ratio of Biotin-Ahx-Ub-VS probe labelling,EIF3H,-0.162
same,log2 ratio of Biotin-Ahx-Ub-VS probe labelling,FAM105A,0.208
same,log2 ratio of Biotin-Ahx-Ub-VS probe labelling,OTUB1,-0.126
same,log2 ratio of Biotin-Ahx-Ub-VS probe labelling,OTUD4,-0.484
same,log2 ratio of Biotin-Ahx-Ub-VS probe labelling,OTUD5,-0.461
